A-T KAP1 phos: potential ataxia-telangiectasia treatment | 320,000 compounds, 0.19% hits | AID 485349 | F2112 A-T fibroblasts, KAP-1 phosphorylation AlphaLISA; neocarzinostatin DNA damage 30 min before lysis | Potency, µM (series often up to 57.5 µM), usual class: activators; note: nearly all actives have a fitted effect of over 45% in size
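ATM-like activity read as KAP-1 phosphorylation via AlphaLISA donor/acceptor antibody pairs after lysis and 6 hr at 25C. Cells were ATM-null patient fibroblasts (F2112, hTERT), dosed 60 min, then exposed to the DSB inducer NCS for 30 min.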
TRPV1 agonist: agonists of human vanilloid receptor 1 (TRPV1) | TRPV1-expressing cells, Fluo-8 calcium influx, agonist mode | activation, % at 8.33 µM | AID 540275 | Q8NER1 | 320,000 compounds, 0.19% hits; in the data active = activation above about 80%; inconclusive = between about 30% and that limit
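Fluo-8 calcium influx in TRPV1-expressing cells, kinetic read (ex 480/em 520 nm). Compound added and read 3 min for agonist activity, followed by capsaicin at EC20 final and 2 min further read for enhancement.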
PTAP TSG101 blk: blocks PTAP/TSG101 interaction to inhibit HIV-1 budding. Q99816. Fluorescence polarization, FITC-PTAP peptide / Tsg101 binding. Potency, µM (series often up to 115 µM), hits mostly inhibitors. 340,000 tested, under 10 active; active = well fitted inhibition curve with a large enough effect in the main read-out, with a control signal flat, not every such curve was filed as active; inconclusive = small, poorly fitted or top-dose-only effect, or effect the other way, or a change in a side signal; inactive = no such curve, though single readings can be large or run the other way
Target sequence (Q99816 whole entry, looked up): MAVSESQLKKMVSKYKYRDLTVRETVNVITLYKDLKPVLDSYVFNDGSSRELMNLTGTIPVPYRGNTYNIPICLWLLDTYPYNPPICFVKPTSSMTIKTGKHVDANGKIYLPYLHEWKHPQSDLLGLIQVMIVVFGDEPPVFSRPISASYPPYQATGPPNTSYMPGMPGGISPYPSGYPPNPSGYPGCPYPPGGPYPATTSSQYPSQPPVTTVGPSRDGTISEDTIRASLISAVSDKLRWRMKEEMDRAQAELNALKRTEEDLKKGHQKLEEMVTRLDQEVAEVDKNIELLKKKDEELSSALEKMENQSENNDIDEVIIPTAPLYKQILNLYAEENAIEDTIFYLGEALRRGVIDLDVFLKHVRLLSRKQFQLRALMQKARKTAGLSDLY
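FP read-out: FITC-PTAP peptide, 50 nM final, binding Tsg101 binding domain, 10 uM final; 20 min, r.t.; 10 mM HEPES pH 7.5, 0.15 M NaCl, 0.01% Tween 20, 3 mM EDTA, 0.1 mM TCEP.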
TRPV1 potentiator: potentiators of human vanilloid receptor 1 (TRPV1) | Q8NER1 | TRPV1-expressing cells, Fluo-8 calcium influx, capsaicin EC20 potentiation | potentiation, % at 8.33 µM | 320,000 compounds, 0.02% hits | AID 540277; in the data active = potentiation above about 80%; inconclusive = between about 30% and that limit
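Cells expressing TRPV1 were dye-loaded with Fluo-8 and read kinetically: 10 s baseline, 3 min after compound (agonist portion), then 2 min after EC20 capsaicin (allosteric enhancer portion). Calcium-bound dye fluorescence at 480/520 nm.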
ASM inhibitor: inhibitors of human secretory acid sphingomyelinase; placental ASM, HMU-PC fluorogenic substrate, 60 min; Potency, µM (doses to about 57.5 µM), most hits filed as inhibitors; 340,000 compounds, 0.006% hits
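Fluorescence read-out (Ex 386 nm, Em 447 nm) after stopping the reaction at pH 10. Enzyme: ASM from human placenta; substrate HMU-PC0, 9 uM final; 60 min, 37 °C. Compound preincubation 10 min, ambient temperature.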
A number is an active result; n = inactive; u = inconclusive; x = no result given; [ ] = dose if it differs, or a comment. Hits are enriched below; roughly 0.37% of the tested compounds scored in any of these assays. Unless noted, calls come from the whole dose curve; as a rule, active = well fitted curve in the direction sought with a large enough effect; inconclusive = small, poorly fitted or top-dose-only effect, or another doubt; inactive = no such curve, though single readings can be large; an effect the other way counts as inactive or inconclusive.

SMILES | A-T KAP1 phos | TRPV1 agonist | PTAP TSG101 blk | TRPV1 potentiator | ASM inhibitor
Cc1ccccc1Nc1nc(-c2cccnc2)nc2ccccc12 | n | u | n | n | n
Cc1cc2[nH]c(=O)c(=O)[nH]c2cc1S(=O)(=O)N1CCN(c2cccc(C(F)(F)F)c2)CC1 | n | n | n | n | 20µM
CCOC(=O)c1cc([N+](=O)[O-])cc([N+](=O)[O-])c1Sc1ncnc2nc[nH]c12 | x | x | n | x | n
O=C1C2=C(C(=O)c3ccccc31)C1O[C@](CCCCN3C(=O)c4ccccc4C3=O)(Cc3ccccc31)O2 | n[11.5 µM] | n | x | n | x
O=C(N=C1N=C2C=CC=CN2Cc2ccccc21)c1ccc(S(=O)(=O)N2CCCC2)cc1 | n | n | n | n | n
Cc1cccc(C(=O)Nc2ccc(N3CCC(CCN4CCOCC4)CC3)c(C(=O)O)c2)c1 | n | n | x | n | x
O=C(Nc1ccc(Cl)cc1)c1csc(-c2ccncc2)n1 | n | n | n | n | n
O=C(NCCn1cccc1)c1cccc2ccccc12 | n | n | n | n | n
CCCCc1ccc(NC(=S)N2CCC(O)CC2)cc1 | n | 85.2 | n | n | n
Cc1ncsc1CCC(=O)N1CCCC(Nc2ccc(C(C)C)cc2)C1 (stereo not drawn) | n | 84 | n | n | n
Cc1ccc(C(=O)Oc2oc(-c3ccccc3)nc2C=Nc2ccc(N(C)C)cc2)cc1 | n | n | u | n | n
O=Cc1c[nH]c2ccccc12 | x | n | x | n | x
CCCC[C@]12Cc3cc(C#N)ccc3C(O1)c1c(cc(-c3ccccc3)oc1=O)O2 | n[11.5 µM] | n | x | u | x
COc1ccc(CC(=O)NCCCc2ccccc2)cc1OC | n | 105.2 | n | n | n
O=C(c1ccccc1)C(CCC(CN1CCOCC1)C(=O)c1ccccc1)CN1CCOCC1 (stereo not drawn) | 35.5µM | n | n | n | n
CC(=O)NC(c1ccco1)c1cc(Cl)c2ccc(N(C)C)nc2c1O (stereo not drawn) | n | x | x | x | x
CC(C)c1ccc(NC(=O)N2CCOCC2)cc1 | n | 94.7 | n | n | n
c1ccc(C(CN2CCOCC2)c2ccccc2)cc1 | n | n | n | n | n
C/C(=N\NC(=O)Cc1ccc(Cl)cc1)c1cccc(NC(=O)c2cccnc2)c1 | n | n | n | n | n
Cc1ccc(C(=O)Nc2ccc(S(=O)(=O)N3CCOCC3)cc2)cc1C | n | 82 | n | n | n
COc1ccc(N2CCN(C(=O)Cc3ccc(OC)c(OC)c3)CC2)cc1 | n | u | n | n | n
COc1ccc([C@]23Cc4cc(OC)c(OC)cc4C(O2)c2c(cc(C)n(Cc4ccccc4)c2=O)O3)cc1 | n[11.5 µM] | n | x | n | x
COC(=O)CC(NC(=O)c1ccc(C)cc1)c1ccccc1 (stereo not drawn) | x | u | n | n | n
Cc1ccc(OCC(=O)N2CCCCC2C)c([N+](=O)[O-])n1 (stereo not drawn) | n | x | n | x | n
O=C(Nc1ccc(Cl)cc1)c1csc(-c2ccccc2)n1 | 17.8µM | 81.3 | n | n | n
SMILES | A-T KAP1 phos | TRPV1 agonist | PTAP TSG101 blk | TRPV1 potentiator | ASM inhibitor
C=C1CCN([C@H](C(=O)OCc2ccc(C)cc2)C(C)C)S(=O)(=O)c2ccccc21 | 40µM | n | n | n | n
COc1ccc(CCn2c(C)nc3c(c(=O)c4ccccc4n3C)c2=O)cc1 | n | n | n | n | n
O=C(OCC#CCNc1nnc(-c2cccc3ccccc23)o1)c1cccs1 | n | x | x | x | x
CC(=O)Nc1ccccc1NS(=O)(=O)c1ccccc1NO | x | n | x | n | x
O=C(NCC(Cl)c1ccc2ccccc2c1)c1c(F)cccc1F (stereo not drawn) | 20µM | n | n | n | n
COc1ccc(-c2cc(C(F)(F)F)nc(N3CCCCC3)n2)cc1OC | 35.5µM | n | n | n | n
CC1OC(c2ccccc2)OC2COC(c3ccccc3)OC12 (stereo not drawn) | x | x | n | x | n
Oc1ccccc1Oc1c(F)c(F)nc(N2CCCC2)c1F | n | n | n | n | n
O=C(CCc1ccccc1)N1CCCC(Nc2ccc(F)cc2)C1 (stereo not drawn) | n | 87 | n | n | n
Cc1ccc(NC(=O)C2C(c3ccccc3)C=CC(c3ccccc3)C2C(=O)O)cc1 (stereo not drawn) | n | n | n | n | n
CC(=O)Nc1ccc(NC(=O)C(C)OC(=O)C2CCCCC2)cc1 (stereo not drawn) | n | n | n | n | n
O=C(N/N=C/C=C/c1ccccc1)c1ccccn1 | n | 96.6 | n | n | n
NC(=O)C1CCN(C(=O)CCc2nc3sc4c(c3c(=O)[nH]2)CCCC4)CC1 | n | n | n | n | x
CCN1C(=O)[C@@H]2[C@H](C1=O)[C@@H]1C(=O)Nc3ccccc3C(=O)N1[C@@H]2c1ccc(Br)cc1 | n | n | n | 106 | n
Cc1ccc(NC(=O)c2cnc3ccccc3n2)cc1C | n | 84.4 | n | n | n
COCCNC(=O)C1CCN(Cc2cccc(OCc3ccccc3)c2)CC1 | n | n | n | n | n
CCCn1nc(NC(=O)c2cccs2)c2cc3cc(OC)ccc3nc21 | u | n | n | n | n
CCC(C)Sc1ccc([C@H]2N[C@@](CC(C)C)(C(=O)OC)[C@H]3C(=O)N(C)C(=O)[C@@H]23)cc1 (stereo partly drawn) | n | n | n | n | n
CNC(=O)c1csc(-c2ccc(Cl)cc2)n1 | n | 84.3 | n | n | n
CC(=O)c1cc(-c2ccc(F)cc2)n(CCC(=O)Nc2cccnc2)c1C | n | 81 | n | n | n
CN1C(=O)[C@@H]2[C@H](C1=O)[C@@H]1C(=O)Nc3ccccc3C(=O)N1[C@@H]2c1ccc(Br)cc1 | n | n | n | n | n
C[C@@]12CCC=C[C@H]1[C@H](c1ccc(/C=C/c3ccccc3)cc1F)N(Cc1ccccc1)C2=O | 39.8µM | n | n | n | n
CCCCc1ccc(NC(=O)C2CCCO2)cc1 (stereo not drawn) | n | u | n | n | n
O=C(NCCc1nc2ccccc2n1Cc1ccccc1F)c1ccc(F)cc1 | x | u | x | n | x
CN(C)CCCN(CCCN(C)C)C(=S)Nc1ccc(S(=O)(=O)N2CCOCC2)cc1 | 18µM | n | n | u | n
SMILES | A-T KAP1 phos | TRPV1 agonist | PTAP TSG101 blk | TRPV1 potentiator | ASM inhibitor
COc1ccccc1NS(=O)(=O)c1cc(N=N/C(C(=O)Nc2ccc(Cl)cc2)=C(/C)O)ccc1C | n | x | n | x | u
Cc1ccc(S(=O)(=O)c2ccc([N+](=O)[O-])o2)cc1 | x | x | n | x | n
COc1cccc(CN2C(=O)c3ccccc3S2(=O)=O)c1 | n | n | n | n | n
Cc1nc2ccccc2c(=O)n1NC(=O)C1CCC(C(C)(C)C)CC1 (stereo not drawn) | n | 81.6 | n | n | n
COc1ccc(/C=C/c2c(-c3ccc(OC)cc3)oc(=O)c3cc(OC)c(OC)cc23)cc1 | n | x | n | x | n
CC(C)(C)c1ccc(OCCCC(=O)N2CCOCC2)cc1 | n | 85 | n | n | n
COc1cc(C(=O)NCCCc2nc3ccccc3n2Cc2cc(C)ccc2C)cc(OC)c1OC | n | n | n | n | n
CC(C)(C)c1cc(NC(=O)c2cccc(S(=O)(=O)N3CCOCC3)c2)no1 | n | 80 | n | n | n
N=c1ccn2c(n1)OC1C(O)[C@@H](CO)O[C@H]12 (stereo partly drawn) | x | n | x | n | x

Compound activity (PubChem)
